# From PubChem BioAssay (NCATS)
# Results filed as inconclusive are left out. Activity calls are given as the source filed them. The call rests on the fitted dose curve; in most records, active means well fitted inhibition curve with a large enough effect; inconclusive means small, poorly fitted or top-dose-only effect; inactive means no such curve, though single readings can be large or run the other way.
# Test: BET inhibitor-based combinations targeting novel dependencies in MECOM-rearranged (r) AML: HNT-34 cell line (AID 2202234); further: nearly all actives have a fitted effect of over 35% in size;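 on viability (% of control): plate controls were vehicle wells for no effect and cell-free wells for full effect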
# Conditions: HNT-34 AML viability, CellTiter-Glo luminescence, 48 h; series mostly up to 46 µM; viability (% of control): at the top concentration
# From the text: Ecotropic viral insertion site 1 (EVI1) is located on chromosome 3q26.2 as part of the MECOM (MDS and EVI1 complex) locus. Under normal hematopoiesis, EVI1 is a regulator of hematopoietic stem cell maintenance and self-renewal and EVI1 levels decrease as the cells differentiate. In approximately 5-10% of de novo acute myeloid leukemia (AML) EVI1 is aberrantly expressed, including Chromosomal inv(3)(q21;q26.2) or t(3;3)(q21;q26.2) alterations (MECOM-r) that account for about 50% of AML with EVI1 overexpression 31. AMLs with high levels of EVI1 have a poor prognosis and an overall survival time averaging between 10-14 months. EVI1 overexpression confers resistance in leukemia cells, highlighting the need to develop new targeted therapies for EVI1 overexpressing AMLs. Here, we performed an unbiased chemical drug screening by evaluating the single agent activity of a collection of 2,480 oncology-focused, approved and investigational drugs (NCATS Mechanism Interrogation Plates, MIPE v5.0) against a panel of seven AML cell lines. These included four MECOM-r cell-lines (AML-191, AML-194, UCSD-AML1 and HNT-34) and three non-MECOM-r AMLs (MV4-11, OCI-AML3 and SET-2). Exploiting the mechanistic redundancy built in the library, we identified target-level sensitivities in MECOM-r AML cells and relative activity as compared to other AML subtypes.
# A collection of 2480 mechanistically annotated dugs (MIPE v5.0) was used to screen four 3q26.2 rearranged AML cell lines and three non-3q26.2 rearranged AML cell lines. This library purposely exploits redundancy by including multiple inhibitors of key onco-targets, while simultaneously encompassing mechanistic diversity, targeting more than 800 distinct mechanisms of action. Briefly, cells were seeded in 5 uL of growth media using a Multidrop Combi dispenser into 1536 well white polystyrene tissue culture treated plates (Corning) at a density of 500cells/well. For each cell-line, for each of the 2480 drugs in MIPE v5.0 library, an 11-point dose curve was generated via a 1536 pin-tool. Plates were incubated for 48 hr at standard incubator conditions, covered by a stainless steel gasketed lid to prevent evaporation. Cell viability was determined by luminescence based, Cell Titer Glo assay (Promega). In detail, 3 uL of Cell Titer Glo were added to each well and plates were incubated at room temperature for 15 min with a stainless-steel lid in place. Luminescence readings were taken using a Viewlux (PerkinElmer) with a 2 s exposure time per plate. Compound dose-response curves were normalized to DMSO and empty well controls on each plate. Quantitative drug activity data from dose-response curves was determined utilizing area Under the Curve (AUC) and Z-transformed AUC (Z-AUC, a mean-centering transformation applied to each individual cell-line screened).
# Potency means the concentration at half of the fitted maximal effect.
Compound,viability (% of control),Potency
COc1cc2cc(c1Cl)N(C)C(=O)C[C@H](OC(=O)C(C)C)[C@]1(C)O[C@@H]1[C@H](C)[C@@H]1C[C@@](O)(NC(=O)O1)[C@H](OC)/C=C/C=C(\C)C2,28.6% (inactive),
C[C@H]1CCC/C=C/C2C[C@H](O)C[C@H]2[C@H](O)/C=C/C(=O)O1 (stereo not given in full),,296 nM (active)
CN1C(=O)CCS(=O)(=O)C1c1ccc(Cl)cc1 (stereo not given),104% (inactive),
N[C@@H](Cc1ccc(N(CCCl)CCCl)cc1)C(=O)O,,3720 nM (active)
CC1=C(O)C(=O)C=C2C1=CC=C1[C@@]2(C)CC[C@@]2(C)[C@@H]3C[C@](C)(C(=O)O)CC[C@]3(C)CC[C@]12C,,934 nM (active)
CC(C)[C@H]1C(=O)N[C@H](CO)Cc2c[nH]c3cccc(c23)N1C,,51.2 nM (active)
CC(=O)OC[C@H]1O[C@@H]([S-])[C@H](OC(C)=O)[C@@H](OC(C)=O)[C@@H]1OC(C)=O.CC[PH+](CC)CC.[Au],,833 nM (active)
CCOC(=O)Nc1ccc(NCc2ccc(F)cc2)cc1N,88.2% (inactive),
COCC1(CO)C(=O)C2CCN1CC2 (stereo not given),,5900 nM (active)
CC[C@H]1/C=C\C=C/C[C@@H](C)[C@H](O)[C@@](C)(O)C(=O)[C@@H](C)[C@H](O)[C@@H](C)C(=O)[C@@H](C)[C@H](O)[C@@H](C)/C=C\C(=O)O[C@@H]2[C@H](C)[C@H](CC1)O[C@]1(CC[C@H](C)[C@H](C[C@@H](C)O)O1)[C@H]2C,,46.8 nM (active)
O=C1CC[C@@]2(O)[C@H]3Cc4ccc(O)c5c4[C@@]2(CCN3CC2CC2)[C@H]1O5,99.4% (inactive),
C[C@]12COC(=O)C[C@@H]1CC[C@@H]1[C@@H]2CC[C@@]2(C)[C@H]1CC[C@]2(C)O,97.2% (inactive),
O=C(NCC1CCOCC1)c1cnc(Nc2ccc(Cl)cc2Cl)nc1C(F)(F)F,96.3% (inactive),
CN1CCN(c2ccc([N+](=O)[O-])c3no[n+]([O-])c23)CC1,,18600 nM (active)
COC(=O)[C@@]12OC[C@]34[C@H]([C@@H](O)[C@@H]1O)[C@@]1(C)CC(=O)C(O)=C(C)[C@@H]1C[C@H]3OC(=O)[C@H](OC(=O)/C=C(\C)C(C)C)[C@@H]24,,4.2 nM (active)
CCOC(=O)c1c(C(C#N)=CN)c2ccc(Cl)c(Cl)c2n1C,87% (inactive),
C/C(O)=C(\C#N)C(=O)Nc1cc(Br)ccc1Br,88.7% (inactive),
COC1=C[C@@H]2[C@@H]3Cc4ccc(OC)c(O)c4[C@]2(CCN3C)CC1=O,88.6% (inactive),
Cn1c(CCCC(=O)O)nc2cc(N(CCCl)CCCl)ccc21,,14800 nM (active)
C[C@]12CC[C@H](O)CC1=CC[C@@H]1[C@@H]2CC[C@]2(C)C(=O)CC[C@@H]12,114% (inactive),

Compound,viability (% of control),Potency
Cn1cc(C2=C(c3cn(C4CCN(Cc5ccccn5)CC4)c4ccccc34)C(=O)NC2=O)c2ccccc21,,5250 nM (active)
CC(C)(O)/C=C\C(=O)[C@](C)(O)[C@H]1[C@H](O)C[C@]2(C)[C@@H]3CC=C4[C@@H](C=C(O)C(=O)C4(C)C)[C@]3(C)C(=O)C[C@@]12C,,105 nM (active)
CC[C@@H](C(N)=O)N1CCCC1=O,102% (inactive),
Cc1c(N)nc([C@H](CC(N)=O)NC[C@@H](N)C(N)=O)nc1C(=O)N[C@H](C(=O)N[C@@H](C)[C@H](O)[C@@H](C)C(=O)N[C@@H](C(=O)NCCc1nc(-c2nc(C(=O)NCCC[S+](C)C)cs2)cs1)[C@@H](C)O)C(O[C@H]1O[C@H](CO)[C@H](O)[C@@H](O)[C@H]1O[C@H]1O[C@H](CO)[C@@H](O)[C@H](OC(N)=O)[C@@H]1O)c1cnc[nH]1 (stereo not given in full),,8110 nM (active)
COc1cc(C)[nH]c(=O)c1CNC(=O)c1c(C)n([C@H](C)C2CCOCC2)c2ccccc12,106% (inactive),
Cc1sc2c(c1C)C(c1ccc(Cl)cc1)=NC(CC(N)=O)c1nnc(C)n1-2 (stereo not given),,148 nM (active)
C[C@@H]1O[C@@H](O[C@@H]2C=C3CC[C@@H]4[C@H](CC[C@]5(C)[C@@H](c6ccc(=O)oc6)CC[C@]45O)[C@@]3(C)CC2)[C@H](O)[C@H](O)[C@H]1O,,14.8 nM (active)
CC(C)c1cccc(C(C)C)c1O,107% (inactive),
C/C(=C\c1csc(C)n1)[C@@H]1C[C@@H]2O[C@]2(C)CCC[C@H](C)[C@H](O)[C@@H](C)C(=O)C(C)(C)[C@@H](O)CC(=O)O1,,8.3 nM (active)
CSCC[C@@H](NC(=O)[C@@H](Cc1ccccc1)NC(=O)CNC(=O)CNC(=O)[C@@H](N)Cc1ccc(O)cc1)C(=O)O,106% (inactive),
COC[C@@H](NC(C)=O)C(=O)NCc1ccccc1,110% (inactive),
O=C(O)C(=O)c1cn(Cc2ccccc2)c2ccc(-c3ccc(OC(F)(F)F)cc3)cc12,90.3% (inactive),
CCCCCCC(C)(C)c1cc(O)c2c(c1)OC(C)(C)C1CC=C(CO)C[C@H]21 (stereo not given in full),,14800 nM (active)
O=P1(N(CCCl)CCCl)NCCCO1 (stereo not given),107% (inactive),
CN(C)NC(=O)CCC(=O)O,85.6% (inactive),
c1ccc2c(CN3CCNCC3)cccc2c1,92.5% (inactive),
Cn1c(CCCCCCC(=O)NO)nc2cc(N(CCCl)CCCl)ccc21,,2950 nM (active)
CN1[C@H]2CC(O)C[C@H]1[C@H]1O[C@H]12 (stereo not given in full),111% (inactive),
Cc1ncc(OC[C@@]2(c3cccc(F)c3)C[C@H]2C(=O)Nc2ccc(F)cn2)c(C)n1,96.4% (inactive),
CCOc1ccccc1-n1c(C(C)N2CCN(C(=O)COc3ccc(Cl)cc3)CC2)nc2ccccc2c1=O (stereo not given),,3320 nM (active)
